# TDP1 cell CPT = qHTS for Inhibitors of human tyrosyl-DNA phosphodiesterase 1 (TDP1): qHTS in cells in presence of CPT. Potency, µM (doses to about 46.2 µM), inactives show at the highest dose activity change, negative = growth inhibition, actives largely listed as inhibitors. 12% of 420,000 active. chicken DT40 Tdp1-/-;hTDP1 cells + 20 nM CPT, ATP luminescence, 48 h; note: nearly all actives have a fitted effect of over 55% in size
#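 Chicken DT40 Tdp1-/- cells complemented with human TDP1, 400 cells/well, exposed to compounds plus 20 nM camptothecin for at least 48 h at 37 C; viability read as ATP content by CellTiter-Glo luminescence.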
# DT40 TDP1 no CPT = qHTS for Inhibitors of human tyrosyl-DNA phosphodiesterase 1 (TDP1): qHTS in cells in absence of CPT | DT40 Tdp1-/- hTDP1 cells, no CPT, ATP luminescence, 48 h | Potency, µM (top dose mostly 46.2 µM), for the others: top-dose activity change, negative = growth inhibition, hits mostly inhibitors | 15% of 420,000 active | AID 686978, 2013; note: nearly all actives have a fitted effect of over 55% in size
#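 Stably hTDP1-transfected Tdp1-null chicken DT40 cells were treated with library compounds minus camptothecin and grown for at least 48 hr at 37 °C, after which cellular ATP was quantified by luminescence.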
# KB-V1 cytotox = qHTS assay for MDR1-selective chemotherapeutics: Primary screen using the drug-selected MDR subline cells KB-V1; KB-V1 MDR cells viability, CellTiter-Glo, 72 h; Potency, µM (highest dose often 46.1 µM), actives largely listed as cytotoxic; 3.4% of 400,000 active; note: nearly all actives have a fitted effect of over 60% in size
#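 In this primary screen, KB-V1 cells overexpressing P-gp are incubated with library compounds (lowest to highest concentration) for 72 h at 37 degrees C before a luminescent ATP viability read.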
# KB-3-1 tox = qHTS assay for MDR1-selective chemotherapeutics: Primary screen using the parental adenocarcinoma cell KB-3-1. KB-3-1 viability, CellTiter-Glo ATP luminescence, 72 h. AID 1347075, 2019. Potency, µM (doses to about 46.1 µM), most hits filed as cytotoxic. 1.4% of 400,000 active; note: nearly all actives have a fitted effect of over 60% in size
#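 KB-3-1 parental drug-naive adenocarcinoma cells in DMEM/10% FBS, incubated 72 h at 37 C with pin-transferred compounds across a concentration series. Viability by CellTiter-Glo luminescence; concentration-response curves fitted after normalization.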
# HT1080 IDH1KD tx = qHTS for induction of synthetic lethality in tumor cells producing 2HG: qHTS for the HT-1080-IDH1KD cell line; 2% of 360,000 active; AID 686971, 2013; HT-1080 IDH1 knockdown viability, ATP luminescence, 48 h; Potency, µM (series often up to 46.1 µM), inactives show top-dose activity, negative = toxicity, hits mostly cytotoxic;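 note: 0% = DMSO wells and -100% = cell-free medium wells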
#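 Cytotoxicity counter-line: IDH1KD HT-1080, 48 h, CellTiter-Glo. Curves classed by r2, magnitude and activity.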
# HT1080NT lethal = qHTS for induction of synthetic lethality in tumor cells producing 2HG: qHTS for the HT-1080-NT fibrosarcoma cell line | HT-1080-NT fibrosarcoma viability, CellTiter-Glo ATP luminescence, 48 h | Potency, µM (doses to about 46.1 µM), inactives show at the highest dose activity, negative = less viability, hits mostly cytotoxic | 1.6% of 360,000 active | AID 686970, 2013;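 note: NT is the 2HG producing partner of a matched IDH1 knockdown line; 0% = DMSO-treated cells and -100% = media-only wells without cells; nearly all actives have a fitted effect of over 55% in size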
#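 Compounds were tested in concentration-response format on HT-1080-NT cells for 48 hours at 37 degrees C. Cell viability came from CellTiter-Glo luminescence; curves were classified by r2, response magnitude and activity.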
# * = called active by the depositor; i = inactive; ? = inconclusive; · = not tested or not shown; [ ] = remark or other dose. An excerpt weighted towards active compounds, which were near 19% of everything screened. Calls come from the whole dose curve; as a rule, active = well fitted curve in the direction sought with a large enough effect; inconclusive = small, poorly fitted or top-dose-only effect, or another doubt; inactive = no such curve, though single readings can be large; an effect the other way counts as inactive or inconclusive. Unless noted, % is set by controls: 0 for no effect and ±100 for the full control effect; potency is the fitted concentration of half-maximal effect.
SMILES,TDP1 cell CPT,DT40 TDP1 no CPT,KB-V1 cytotox,KB-3-1 tox,HT1080 IDH1KD tx,HT1080NT lethal
Cc1ccc(Cl)cc1-n1ncc2c(NCc3ccc(F)cc3)ncnc21,?,?,i,i,·,·
CC1CCc2[nH]c3ccc(C(=O)N(C)CC(=O)Nc4ccccc4C(F)(F)F)cc3c2C1 (stereo not drawn),?,?,i,i,1.2%,-1.2%
COCCCNC(=O)C[C@H]1C[C@H](C(=O)N(C(C)C)C(C)C)[C@@]2(C)c3[nH]c4ccc(Cl)cc4c3CCN2C1=O,11.6µM*,8.2µM*,i,i,1.2%,-7.9%
CCCc1nc2ccccc2c(=O)n1-c1c(C)n(C)n(-c2ccccc2)c1=O,25.9µM*,18.4µM*,i,i,8.0%,16.4%
COc1ccc(C)cc1NC(=O)N1CCC(CN2CCC(C)CC2)CC1,0.8%,0.9%,i,i,·,·
O=C(Nc1ccc(NC(=O)c2ccc(Br)cc2)c(Cl)c1)c1ccc(Br)cc1,6.9%,3.5%,?,i,·,·
CC(C)CN(CCNC(=O)CCN1N=C(c2ccccc2)CCC1=O)CC(C)C,-24.9%,-19.8%,·,·,·,·
C#CCN1C(=O)C(O)(CC(=O)c2cccc(OC)c2)c2ccccc21 (stereo not drawn),5.8µM*,4.61µM*,?,i,-8.3%,-3.6%
CN(c1ccccc1)S(=O)(=O)c1cccc(NC(=O)CN2C(=O)NC3(CCCCC3)C2=O)c1,-11.0%,-4.2%,i,i,-3.0%,-3.4%
CCOC(=O)c1c(C)[nH]c(C)c1S(=O)(=O)N1CCN(c2ccc([N+](=O)[O-])cc2)CC1,?,13µM*,i,i,-6.1%,-4.1%
CCN(CC(=O)Nc1ccc(OC)cc1)C(=O)C1CC(=O)N(Cc2ccccc2)C1 (stereo not drawn),-0.4%,-17.1%,i,i,16.6%,7.0%
O=C(NN=Cc1c(O)ccc2ccccc12)c1ccncc1,4.61µM*,3.66µM*,0.461µM*,i,?,?
O=C(N/N=C/c1ccnc2ccccc12)c1ccccc1O,3.26µM*,11.6µM*,i,i,-3.1%,-0.5%
Cc1ccc2sc(N(Cc3cccnc3)C(=O)CCOc3ccccc3)nc2c1C,23.1µM*,18.4µM*,i,i,·,·
CC(C)C[C@H]1COc2cc(N3CCC[C@@H]3CO)ccc2S(=O)(=O)N1,-18.2%,-14.7%,?,i,0.4%,0.9%
CCCc1ncc(CN2CCCC(C(=O)Nc3ccc(-c4cccc(OC)c4)cc3)C2)cn1 (stereo not drawn),23.1µM*,?,i,i,?,-34.5%
Cc1ccc(F)c(S(=O)(=O)NC(=O)C2(C)CCN2C(=O)CC(c2ccccc2)c2ccccc2)c1 (stereo not drawn),?,20.6µM*,i,i,11.8%,0.7%
CCCCC(=O)N(C)c1c(CC)nc2c(OCCOC)cccn12,-13.7%,-0.5%,i,i,28.6%,22.1%
Cc1ccc(/C=C/C(=O)c2c(C)cc(C)[nH]c2=O)cc1,8.91µM*,11.2µM*,?,?,10µM*,?
FC(F)(F)c1ccccc1-c1nc(NC2CCNCC2)c2ccccc2n1,14.6µM*,?,·,·,·,·
O=S(=O)(c1ccccc1)c1nnn2c1nc(Nc1ccccc1)c1cc(Cl)ccc12,?,?,i,i,·,·
O=C(N[C@H](CO)c1ccccc1)[C@H]1O[C@@H](n2ccc(=O)[nH]c2=O)[C@H](O)[C@@H]1O,-8.1%,2.9%,i,i,-0.6%,0.0%
CC1(C)Cc2c(c(-c3ccco3)nc3sc4c(NCC5CCCO5)ncnc4c23)CO1 (stereo not drawn),18.4µM*,20.6µM*,?,?,?,?
Cc1ccc(C(=O)Nc2cccc(-c3ccc(N4CCOCC4)nn3)c2)cc1[N+](=O)[O-],10.3µM*,?,i,i,-0.8%,4.5%
NS(=O)(=O)c1ccc(NC(=O)Nc2ccc(S(N)(=O)=O)cc2)cc1,-0.9%,11.2%,?,?,1.0%,0.8%
SMILES,TDP1 cell CPT,DT40 TDP1 no CPT,KB-V1 cytotox,KB-3-1 tox,HT1080 IDH1KD tx,HT1080NT lethal
COc1cc(-c2nnc(COc3ccc4cc(Br)ccc4c3)o2)cc(OC)c1OC,23.1µM*,20.6µM*,i,i,0.0%,2.4%
Cc1ccc(CNC(=O)CCCn2c(=O)c3ccccc3n(Cc3ccccc3Cl)c2=O)cc1,-16.1%,?,i,i,·,·
O=C(C[N+]1(CC#Cc2ccccc2)CCOCC1)c1ccc(Cl)cc1,?,?,i,i,?,?
Cc1ccc(NNC(=O)c2ccc(Cl)cc2)nn1,5.0%,-10.3%,i,i,0.0%,2.9%
O=C(NCc1ccccc1)C(c1cccs1)N(C(=O)c1csnn1)C1CC1 (stereo not drawn),2.5%,?,18.4µM*,i,14.6%,13.2%
Cc1ccc(NC(=O)Cn2cc3c(n2)CCCC3)c(Cl)c1,-19.2%,?,i,i,·,·
CCc1ccc2oc(C(=O)N3CCN(c4ccccc4OC)CC3)cc(=O)c2c1,5.17µM*,9.2µM*,23.1µM*,18.4µM*,13µM*,?
CC1CCCC(C)N1C(=O)c1ccc(CS(=O)(=O)c2ccccc2)cc1 (stereo not drawn),?,14.6µM*,·,·,0.5%,2.0%
Cc1ccc(NC(=O)CSc2nc3c(c(=O)[nH]2)CCC3)cc1Cl,-27.0%,-21.5%,i,i,·,·
CC(=O)N1CCc2cc(Br)cc(S(=O)(=O)CCC(=O)N3CCN(c4cccc(C)c4C)CC3)c21,16.4µM*,?,i,i,·,·
Cc1cc(-c2ccccc2N)n[nH]1,-1.3%,-5.7%,i,i,-21.2%,-3.6%
COc1ccc(NCc2cc3cc4c(cc3n(CC(=O)Nc3ccc(C)c(C)c3)c2=O)OCO4)cc1,·,·,i,?,·,·
Cc1cc(C)c(NC(=S)NC(=O)c2ccc(-c3ccccc3)cc2)c(C)c1,?,20.6µM*,i,i,-15.4%,-5.7%
O=S(=O)(c1ccc(S(=O)(=O)N(Cc2cccs2)CC2CCCO2)cc1)N1CCCCC1 (stereo not drawn),-25.8%,?,7.31µM*,i,-9.0%,3.8%

# Screens: PubChem BioAssay, National Center for Advancing Translational Sciences (NCATS)
